Test results taken from PubChem BioAssay.
Results filed as inconclusive are left out. Calls of active or inactive are those of the source.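 Rule for the calls, unless noted: active = GFP signal, as percent of the solvent control, above the screen mean plus 3 SD, about 149; inconclusive = no reading because the compound's own fluorescence upset strain identification; inactive = the rest.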

Columns and labels:
[1] = yeast TOR pathway RPL19A-GFP modulators, primary screen, cell-based, S. cerevisiae, multiplex flow cytometry (AID 1862; in the data active = percent of DMSO control GFP below about 86%;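 note: lower values mimic rapamycin by blocking the RPL19A rise seen in DMSO cells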); conditions: S. cerevisiae RPL19A-GFP strain, flow cytometry fluorescence, 3 h; at 10 µM; stronger effect = lower value
[2] = modulators of MEP2-GFP levels in yeast, primary screen, S. cerevisiae, multiplex flow cytometry (AID 1867;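 active = GFP response, as percent of the DMSO control, above the screen-wide mean plus 3 SD, about 139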;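 note: median GFP channel fluorescence of barcode-gated MEP2-GFP cells measured by flow cytometry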); conditions: S. cerevisiae MEP2-GFP strain, 3 h, at 10 µM, stronger effect = higher value, 100% means same as DMSO wells
[3] = modulators of CIT2-GFP expression in yeast, primary screen, S. cerevisiae, GFP fusion, multiplex flow cytometry (AID 1870;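 active = percent response above a set limit, the screen-wide mean plus 3 SD, cut at about 130% in these data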;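 note: barcoded CIT2-GFP strain pooled with four other GFP strains with rapamycin as positive control; median GFP fluorescence per well over plate mean of DMSO wells so 100% = DMSO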); conditions: 3 h, at 10 µM, stronger effect = higher value
[4] = modulators of LAP4-GFP expression in yeast, primary screen, S. cerevisiae, multiplex flow cytometry (AID 1873); conditions: 3 h, at 10 µM, stronger effect = higher value
[5] = modulators of AGP1-GFP expression in yeast TOR pathway, primary screen, cell-based, multiplex flow cytometry, S. cerevisiae (AID 1887;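 active = GFP signal above the screen-wide mean plus 3 SD, that is over about 124.5% of the solvent control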;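 note: AGP1-GFP fusion strain of S. cerevisiae within a five-strain barcoded multiplex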); conditions: 3 h, at 10 µM, stronger effect = higher value
[6] = inhibitors of CD8+ T cell-vesicle binding, pilot screen, LFA-1/ICAM-1 modulator project, MLPCN validation set, flow cytometry (AID 2523;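 active = response below a set limit, under 55% cells CD8-positive and vesicle-bound, and CD8 cells' 90th-percentile brightness under 279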;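 for vesicle binding response: mean PE anti-B7-1 fluorescence of CD8+ cells relative to row control; 100% = QL9-loaded vesicles with DMSO vehicle in the same plate row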); conditions: 2C mouse CD8+ T cells, at 7 µM, stronger effect = lower value; double positive events: measured here: CD8+/vesicle+ event percentage
[7] = biological target: Integrin beta-1 (Homo sapiens) + Integrin alpha-4 (Homo sapiens) (UniProt P13612+P05556); experiment: inhibition of HUTS-21 binding to VLA-4, pilot screen, VLA-4 allosteric modulator project, U937 cells, HUTS-21 mAb, flow cytometry, validation set (AID 2674;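 active = inhibition above 50%, about 3 SD of the validation set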;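 note: antibody binding induced by the VLA-4 ligand LDV present at three times its Kd; 0% = LDV ligand with antibody and no compound and 100% = antibody without LDV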); conditions: HUTS-21 LIBS mAb binding, at 6.7 µM, stronger effect = higher value, binding induced by LDV ligand
[8] = biological target: Beta-adrenergic receptor kinase 1 (Homo sapiens) (UniProt P25098); experiment: GRK2 binders displacing RNA aptamer, biochemical, validation, human GRK2, bead flow cytometry (AID 488806;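 active = aptamer binding inhibition above 30%, about 3 SD of noise from non-fluorescent compounds; inactive = inhibition at or below 30%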); conditions: bead-bound GRK2, FAM-aptamer displacement, at 10 µM, stronger effect = higher value
[9] = biological target: Beta-2 adrenergic receptor (Homo sapiens) (UniProt P07550); experiment: beta2AR agonists driving receptor internalization, pilot screen, cell-based, FAP fluorogen, flow cytometry, validation set (AID 504459;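 active = percent response above 42, roughly 3 SD of non-fluorescent test compounds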;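 note: agonist-driven loss of surface beta2AR via internalization measured by FAP dye flow cytometry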); conditions: Am2.2-beta2AR cells, FAP surface receptor flow cytometry; at 10 µM; stronger effect = higher value
[10] = biological target: AP-2 complex subunit beta (Homo sapiens) (UniProt P63010); experiment: inhibitors of arrestin peptide binding to AP2, pilot screen, biochemical, validation set, GST-AP2 beads, flow cytometry (AID 504541;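 active = inhibition above 54%, about 3 SD of non-fluorescent compounds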;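 note: AP2 carries R879A mutation and is captured from E. coli lysate; bead-bound FITC arrestin peptide fluorescence measuring arrestin peptide binding to AP2; 0% = DMSO wells and 100% = excess unlabeled arrestin peptide control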); conditions: FITC arrestin peptide, at 10 µM, stronger effect = higher value, AP2 beta2 appendage fragment, R879A mutant
[11] = yeast V-ATPase proton transport modulators, S. cerevisiae, pHLuorin, HTS validation (AID 504600; in the data active = response above about 15%;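 note: plate controls were DMSO for no effect and reference compound for full effect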); conditions: S. cerevisiae pHLuorin cytosolic pH, at 10 µM, stronger effect = higher value
[12] = system: anti-desmoglein-3 scFv antibody binding to human DSG3; experiment: inhibitors of anti-DSG3 scFv binding to DSG3, pilot screen, biochemical, validation compound set, bead-based, flow cytometry (AID 588368;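 active = binding below the plate cutoff, the plate median minus 3 SD, with a reading above zero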;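 note: signal is the median channel fluorescence of bead-bound GFP antibody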); conditions: Protein G beads, DSG3-Fc, scFv-GFP binding, at 10 µM, stronger effect = lower value
[13] = inhibitors of fungal efflux pumps CDR1, CDR2, MDR1, pilot screen, validation compound set, multiplex, phenotypic (AID 588506;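 active = efflux inhibition above 0.42, the validation set average plus 4 SD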;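 note: Nile Red retained in cells so higher fluorescence means more efflux inhibition; 0 = negative control wells and 1 = enniatin B 25 µM full block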); conditions: S. cerevisiae pump-expressing triplex, Nile Red efflux flow cytometry; at 10 µM; stronger effect = higher value; the pumps come from Candida albicans
[14] = biological target: ATP-binding cassette sub-family B member 6 (Homo sapiens) (UniProt Q9NP58); experiment: ABCB6 transporter inhibitors, pilot screen, K562-ABCB6 cells, flow cytometry, validation set (AID 588550;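 active = inhibition above the screen-wide mean plus 3 SD, about 51%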;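 note: 0% = DMSO wells and 100% = benzethonium chloride 70 µM positive control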); conditions: K562-ABCB6 porphyrin accumulation, 1 h, at 10 µM, stronger effect = higher value
[15] = promoters of myeloid differentiation in arrested cells, primary screen, cell-based, GFP/MAC1 double positive, flow cytometry, validation set (AID 588685;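 active = differentiation response of at least 50%, scaled between solvent and reference control, from cells with both markers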;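 note: compound exposure lasts four days before antibody staining and flow analysis; 0% = DMSO wells and 100% = 5 µM fulvestrant positive control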); conditions: ER-HoxA9 marrow cells, stronger effect = higher value, normalized: vehicle 0, fulvestrant 100
[16] = superoxide lowering in aged yeast cells, pilot screen, validation compound set (AID 2706;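 active = superoxide response below 65% of plate, a cut near 3 SD across the whole screen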;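 note: yeast exposed to compound for one week at 30 degrees C before staining; 100% = mean of all compound wells on the same plate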); conditions: S. cerevisiae aging, superoxide DHE fluorescence; at 10 µM, stronger effect = lower value

Sequence of ATP-binding cassette sub-family B member 6 (Homo sapiens) (Q9NP58 whole entry, looked up): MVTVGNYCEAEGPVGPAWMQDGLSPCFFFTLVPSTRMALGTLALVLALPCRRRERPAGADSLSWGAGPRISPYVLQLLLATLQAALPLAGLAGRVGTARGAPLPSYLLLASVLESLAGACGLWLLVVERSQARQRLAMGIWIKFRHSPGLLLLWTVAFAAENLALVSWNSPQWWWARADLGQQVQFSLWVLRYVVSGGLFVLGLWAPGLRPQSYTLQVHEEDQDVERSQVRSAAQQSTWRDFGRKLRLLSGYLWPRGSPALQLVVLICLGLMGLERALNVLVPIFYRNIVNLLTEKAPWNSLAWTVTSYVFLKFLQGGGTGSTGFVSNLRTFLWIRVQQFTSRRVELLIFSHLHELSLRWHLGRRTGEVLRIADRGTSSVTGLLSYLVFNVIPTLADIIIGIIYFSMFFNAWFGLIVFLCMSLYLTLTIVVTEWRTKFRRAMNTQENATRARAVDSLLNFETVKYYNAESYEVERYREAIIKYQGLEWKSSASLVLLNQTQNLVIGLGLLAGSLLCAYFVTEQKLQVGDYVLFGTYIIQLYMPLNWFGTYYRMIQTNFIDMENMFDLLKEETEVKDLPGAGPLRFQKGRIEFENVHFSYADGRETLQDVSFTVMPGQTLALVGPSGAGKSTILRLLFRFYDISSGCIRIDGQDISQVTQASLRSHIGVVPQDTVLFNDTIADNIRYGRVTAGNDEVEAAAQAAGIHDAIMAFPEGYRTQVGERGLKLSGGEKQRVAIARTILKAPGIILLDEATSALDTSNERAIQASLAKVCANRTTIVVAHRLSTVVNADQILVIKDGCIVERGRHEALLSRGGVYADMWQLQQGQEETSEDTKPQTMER
Sequence of Integrin beta-1 (Homo sapiens) + Integrin alpha-4 (Homo sapiens) (P05556 whole entry, looked up): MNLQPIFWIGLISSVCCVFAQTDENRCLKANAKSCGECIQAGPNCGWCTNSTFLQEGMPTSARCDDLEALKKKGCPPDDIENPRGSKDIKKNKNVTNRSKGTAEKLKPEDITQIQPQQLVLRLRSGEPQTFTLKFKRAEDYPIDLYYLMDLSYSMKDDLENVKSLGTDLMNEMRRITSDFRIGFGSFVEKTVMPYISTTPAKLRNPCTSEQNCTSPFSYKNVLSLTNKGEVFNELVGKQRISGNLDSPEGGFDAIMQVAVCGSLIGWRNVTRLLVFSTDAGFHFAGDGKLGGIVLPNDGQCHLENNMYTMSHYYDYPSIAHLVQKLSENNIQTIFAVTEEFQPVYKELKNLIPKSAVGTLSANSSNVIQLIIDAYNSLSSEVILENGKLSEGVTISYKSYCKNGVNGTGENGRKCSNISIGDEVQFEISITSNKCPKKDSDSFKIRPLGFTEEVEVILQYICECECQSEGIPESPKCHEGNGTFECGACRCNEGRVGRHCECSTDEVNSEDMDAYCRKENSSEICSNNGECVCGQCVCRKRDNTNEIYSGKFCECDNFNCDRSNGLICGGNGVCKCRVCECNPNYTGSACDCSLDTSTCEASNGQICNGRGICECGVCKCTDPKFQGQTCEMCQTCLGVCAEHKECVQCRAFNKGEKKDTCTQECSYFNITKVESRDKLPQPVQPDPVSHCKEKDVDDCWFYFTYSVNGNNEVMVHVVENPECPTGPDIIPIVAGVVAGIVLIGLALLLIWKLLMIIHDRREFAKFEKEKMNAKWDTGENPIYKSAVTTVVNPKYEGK
Sequence of Integrin beta-1 (Homo sapiens) + Integrin alpha-4 (Homo sapiens) (P13612 whole entry, looked up): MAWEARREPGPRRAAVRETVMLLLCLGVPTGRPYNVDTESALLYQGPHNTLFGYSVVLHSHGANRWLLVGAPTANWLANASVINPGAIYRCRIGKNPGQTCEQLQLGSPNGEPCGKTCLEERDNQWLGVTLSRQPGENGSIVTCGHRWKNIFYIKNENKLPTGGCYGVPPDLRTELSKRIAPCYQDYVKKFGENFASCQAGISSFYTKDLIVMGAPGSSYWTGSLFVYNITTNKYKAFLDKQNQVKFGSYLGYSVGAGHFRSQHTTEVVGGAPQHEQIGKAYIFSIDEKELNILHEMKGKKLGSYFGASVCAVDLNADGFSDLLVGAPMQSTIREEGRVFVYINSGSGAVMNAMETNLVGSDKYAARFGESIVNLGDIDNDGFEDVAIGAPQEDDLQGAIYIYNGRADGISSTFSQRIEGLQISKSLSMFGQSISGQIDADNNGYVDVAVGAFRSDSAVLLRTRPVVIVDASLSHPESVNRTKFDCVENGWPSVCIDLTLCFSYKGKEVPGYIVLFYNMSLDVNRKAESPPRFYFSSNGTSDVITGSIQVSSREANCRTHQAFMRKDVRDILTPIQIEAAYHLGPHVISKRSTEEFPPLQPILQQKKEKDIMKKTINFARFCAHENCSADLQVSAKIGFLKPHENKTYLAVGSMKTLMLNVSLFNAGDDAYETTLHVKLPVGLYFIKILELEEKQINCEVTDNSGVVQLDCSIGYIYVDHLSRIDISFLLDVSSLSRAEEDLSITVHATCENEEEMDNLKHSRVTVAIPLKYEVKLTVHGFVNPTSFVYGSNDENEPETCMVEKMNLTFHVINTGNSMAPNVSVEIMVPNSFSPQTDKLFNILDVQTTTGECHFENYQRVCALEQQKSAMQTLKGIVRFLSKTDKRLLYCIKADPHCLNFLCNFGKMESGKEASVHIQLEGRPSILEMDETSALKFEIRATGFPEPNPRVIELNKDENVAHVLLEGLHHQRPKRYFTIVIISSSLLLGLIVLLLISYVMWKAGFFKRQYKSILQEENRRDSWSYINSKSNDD
Sequence of Beta-2 adrenergic receptor (Homo sapiens) (P07550 whole entry, looked up): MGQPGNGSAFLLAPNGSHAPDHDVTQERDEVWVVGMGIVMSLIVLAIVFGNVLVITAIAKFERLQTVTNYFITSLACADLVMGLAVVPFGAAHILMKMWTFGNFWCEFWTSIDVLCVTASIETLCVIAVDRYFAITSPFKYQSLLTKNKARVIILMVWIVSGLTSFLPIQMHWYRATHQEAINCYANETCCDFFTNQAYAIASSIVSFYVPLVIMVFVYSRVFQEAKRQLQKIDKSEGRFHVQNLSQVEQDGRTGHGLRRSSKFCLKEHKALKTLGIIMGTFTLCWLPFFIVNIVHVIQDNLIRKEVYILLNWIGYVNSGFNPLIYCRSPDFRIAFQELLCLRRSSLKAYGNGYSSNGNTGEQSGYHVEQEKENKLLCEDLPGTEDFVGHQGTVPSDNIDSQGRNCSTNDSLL
Sequence of AP-2 complex subunit beta (Homo sapiens) (P63010 whole entry, looked up, the tested form may be a part, one chain of several): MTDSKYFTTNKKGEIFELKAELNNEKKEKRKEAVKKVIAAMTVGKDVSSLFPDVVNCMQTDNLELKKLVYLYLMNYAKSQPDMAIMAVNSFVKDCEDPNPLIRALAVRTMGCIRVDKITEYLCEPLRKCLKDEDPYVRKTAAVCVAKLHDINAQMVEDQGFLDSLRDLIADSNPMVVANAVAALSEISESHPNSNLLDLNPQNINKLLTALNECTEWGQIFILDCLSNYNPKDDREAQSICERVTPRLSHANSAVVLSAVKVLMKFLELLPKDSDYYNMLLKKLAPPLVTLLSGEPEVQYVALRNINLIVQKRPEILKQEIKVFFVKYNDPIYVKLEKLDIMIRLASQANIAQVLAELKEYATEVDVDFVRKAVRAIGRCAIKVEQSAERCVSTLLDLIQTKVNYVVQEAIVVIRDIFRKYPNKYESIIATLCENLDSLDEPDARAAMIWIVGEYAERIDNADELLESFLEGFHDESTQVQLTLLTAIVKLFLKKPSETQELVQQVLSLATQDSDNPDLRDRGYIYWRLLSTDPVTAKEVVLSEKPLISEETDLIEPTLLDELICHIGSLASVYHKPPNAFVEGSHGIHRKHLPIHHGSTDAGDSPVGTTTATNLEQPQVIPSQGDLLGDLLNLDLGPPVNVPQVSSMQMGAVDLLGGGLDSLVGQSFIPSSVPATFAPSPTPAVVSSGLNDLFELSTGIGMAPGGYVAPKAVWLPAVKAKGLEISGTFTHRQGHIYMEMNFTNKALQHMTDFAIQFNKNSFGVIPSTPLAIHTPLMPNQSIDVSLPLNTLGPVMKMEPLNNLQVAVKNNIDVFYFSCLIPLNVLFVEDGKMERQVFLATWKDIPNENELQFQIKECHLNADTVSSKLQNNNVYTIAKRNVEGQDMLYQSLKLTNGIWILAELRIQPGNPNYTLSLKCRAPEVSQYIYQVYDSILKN
Sequence of Beta-adrenergic receptor kinase 1 (Homo sapiens) (P25098 whole entry, looked up): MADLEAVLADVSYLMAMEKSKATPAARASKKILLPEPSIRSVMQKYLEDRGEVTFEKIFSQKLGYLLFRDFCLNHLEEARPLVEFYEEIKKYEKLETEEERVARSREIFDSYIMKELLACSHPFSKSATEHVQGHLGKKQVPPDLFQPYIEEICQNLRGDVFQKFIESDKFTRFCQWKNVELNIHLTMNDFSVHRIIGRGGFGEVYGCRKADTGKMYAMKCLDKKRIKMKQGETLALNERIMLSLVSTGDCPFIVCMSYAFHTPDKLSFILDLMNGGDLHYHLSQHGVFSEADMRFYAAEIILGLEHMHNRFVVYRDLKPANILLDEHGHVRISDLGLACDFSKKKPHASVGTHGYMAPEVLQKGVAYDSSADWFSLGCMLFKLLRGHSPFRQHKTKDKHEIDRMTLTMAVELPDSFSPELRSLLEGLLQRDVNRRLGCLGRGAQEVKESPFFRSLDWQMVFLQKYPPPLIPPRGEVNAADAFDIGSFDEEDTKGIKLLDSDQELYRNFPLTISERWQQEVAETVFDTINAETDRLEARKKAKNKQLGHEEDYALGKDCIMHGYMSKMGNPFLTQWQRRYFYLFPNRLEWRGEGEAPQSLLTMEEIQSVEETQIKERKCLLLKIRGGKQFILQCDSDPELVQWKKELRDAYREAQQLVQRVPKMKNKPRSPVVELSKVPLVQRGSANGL

| Compound | percent of DMSO control GFP [1] | GFP response vs DMSO [2] | percent response of DMSO control [3] | GFP response vs DMSO [4] | GFP response, % of DMSO [5] | double positive events [6] [%] | vesicle binding response [6] | inhibition [7] | aptamer binding inhibition [8] | response [9] | inhibition [10] | response [11] | binding (% of control) [12] | efflux inhibition (fraction of control) [13] | inhibition [14] | differentiation response [15] | superoxide response (% of plate) [16] |
| --- | --- | --- | --- | --- | --- | --- | --- | --- | --- | --- | --- | --- | --- | --- | --- | --- | --- |
| C[C@]12CC[C@@H]3c4cc(O)c(O)cc4CC[C@H]3[C@@H]1CC[C@@H]2O | 98.8% (inactive) | 98.3% (inactive) | 95.4% (inactive) | 81.5% (inactive) | 90% (inactive) | 65.9 | 236% (inactive) | 16.1% (inactive) | 3% (inactive) | 0.11% (inactive) | 2.25% (inactive) | -0.25% (inactive) | 96.1% (inactive) | 0.49 (active) | 5% (inactive) | 8.06% (inactive) | – |
| Clc1ccc(Cn2c(CN3CCCC3)nc3ccccc32)cc1 | 100% (inactive) | 104% (inactive) | 107% (inactive) | 100% (inactive) | 102% (inactive) | 56.4 | 98% (inactive) | – | -1% (inactive) | – | 1.97% (inactive) | -2.91% (inactive) | 102% (inactive) | -0.43 (inactive) | 4% (inactive) | -22.8% (inactive) | 105% (inactive) |
| COc1ccc(-c2onc(C)c2-c2ccc(C(=O)OC(C)C)o2)c(O)c1 | 102% (inactive) | 109% (inactive) | 93.4% (inactive) | 102% (inactive) | 90.1% (inactive) | 71.4 | – | 2.93% (inactive) | -3% (inactive) | 58.6% (active) | -6.7% (inactive) | -0.7% (inactive) | 105% (inactive) | -0.02 (inactive) | 5% (inactive) | 13% (inactive) | 95.6% (inactive) |
| Cc1ccc(S(=O)(=O)Nc2ccc(S(=O)(=O)Nc3cc(C)nc(C)n3)cc2)cc1 | 91.1% (inactive) | 120% (inactive) | 108% (inactive) | 78.1% (inactive) | – | 76 | 256% (inactive) | 23.9% (inactive) | 0% (inactive) | 1.77% (inactive) | -0.21% (inactive) | 15% (inactive) | 101% (inactive) | -0.35 (inactive) | 6% (inactive) | 26.2% (inactive) | 89.7% (inactive) |
| Cc1ccccc1OCC(O)CN1CCN(C)CC1 (centres undefined) | 97.9% (inactive) | 115% (inactive) | 112% (inactive) | 75.9% (inactive) | – | 62.9 | 193% (inactive) | 4.52% (inactive) | 3% (inactive) | -6.23% (inactive) | 5.62% (inactive) | -0.77% (inactive) | 103% (inactive) | 0.27 (inactive) | 7% (inactive) | -2.46% (inactive) | 107% (inactive) |
